{"source": "ChEMBL document CHEMBL4513216", "about": "“Probing the Open Global Health Chemical Diversity Library for Multistage-Active Starting Points for Next-Generation Antimalarials” (ACS Infect Dis, 2020)", "note": "Among all 69,000 compounds or so, about 8,600 (12%) showed an effect of 50% or more. Many of the other results were omitted from the sample, so strong results are more common in it than they were."}
{"system": "Plasmodium berghei", "experiment": "Screen against P. berghei liver stage (PbLuc), transformed with Luciferase, at 10uM", "format": "functional, HepG2", "details": "tested at 10 uM", "units": {"INHIBITION": "%"}}
{"smiles": "C[C@@H]1CN(Cc2cc(C(F)(F)F)ccc2F)CC[C@@]1(O)C1CC1", "INHIBITION": -45}
{"smiles": "O=C(c1cc[nH]n1)N1CCc2onc(COc3cccnc3)c2C1", "INHIBITION": 67.2}
{"smiles": "Cc1nc(CN2CCCN(C(=O)c3ccccn3)CC2)oc1C", "INHIBITION": 60.5}
{"smiles": "CN(C)C(=O)c1n[nH]c2c1CN(Cc1nccs1)CC2", "INHIBITION": 88}
{"smiles": "CN(C)C(=O)c1cn[nH]c1C1(C)CCCN(Cc2ccccn2)C1", "note": "(centres undefined)", "INHIBITION": 40}
{"smiles": "CC(CS(C)(=O)=O)N(C(=O)CCc1ccc(Cl)s1)C1CC1", "note": "(centres undefined)", "INHIBITION": 31.5}
{"smiles": "CCSc1ncc(CN2CCN(c3ncc(C)c(N)n3)CC2)cn1", "INHIBITION": -37.7}
{"smiles": "CNC(=O)CCc1cc(C)nc(C2CCN(C3CCCCC3)CC2)c1", "INHIBITION": 15.58}
{"smiles": "COc1ccc(N2CCN(C(=O)c3cc(=O)c(OC)c[nH]3)CC2)cc1", "INHIBITION": -13.8}
{"smiles": "CCc1cnc2c(c1Nc1ccc(OC)cc1)c(=O)n(C)c(=O)n2C", "INHIBITION": -50.5}
{"smiles": "Cc1ncoc1C(=O)N1C[C@H]2CCC[C@@]2(COCc2cccnc2)C1", "INHIBITION": 60.1}
{"smiles": "Cc1cc(-c2cnc(NC3CC3)nc2-c2ccco2)on1", "INHIBITION": -21.4}
{"smiles": "Cc1cc(C)n(CC2CN(Cc3nc4ccccc4s3)CCO2)n1", "note": "(centres undefined)", "INHIBITION": 79.9}
{"smiles": "CN1CCN(Cc2cnc3n2CCN(C(=O)c2ccnnc2)C3)CC1", "INHIBITION": 32.2}
{"smiles": "Cc1nc(C)n(CC2CCCCN2Cc2nc(-c3ccco3)no2)n1", "note": "(centres undefined)", "INHIBITION": -12.915}
{"smiles": "O=C(NC1CC1)N1CCc2ccc(=O)n(CCN3CCCC3)c2CC1", "INHIBITION": 61.5}
{"smiles": "CC(C)N1CCOCC2(CCCN(C(=O)c3cn(C)cn3)C2)C1", "note": "(centres undefined)", "INHIBITION": -27.9}
{"smiles": "O=C(c1ccco1)N1C2CCC(O)(CC2)C1CN1CCOCC1", "note": "(centres undefined)", "INHIBITION": 17.7}
{"smiles": "CC(C)NC(=O)N1CCc2onc(C(=O)Nc3cccnc3)c2C1", "INHIBITION": -11}
{"smiles": "Cc1cc(C(=O)N2CCCC(n3cccn3)C2)c(C)n1C1CC1", "note": "(centres undefined)", "INHIBITION": 5.7}
{"smiles": "Cc1ccc(Oc2ccc(NC(=O)NCC3CCOC3)cn2)cc1C", "note": "(centres undefined)", "INHIBITION": 58.2}
{"smiles": "CC(NCc1ccncc1)c1ccc(N2CCN(C)CC2)c(F)c1", "note": "(centres undefined)", "INHIBITION": 15.8}
{"smiles": "CN1CCC(c2nnc3n2CCN(S(=O)(=O)c2ccccc2)C3)CC1", "INHIBITION": 40.45}
{"smiles": "O=C(CSc1nccc(-c2ccc3c(c2)OCO3)n1)N1CCOCC1", "INHIBITION": -47.8}
{"smiles": "Cc1cccc(COC[C@@H]2CC[C@H]3[C@H](CCN3C(=O)CC3CC3)O2)n1", "INHIBITION": 24.1}
{"smiles": "CNC(=O)[C@H]1C[C@@H]2CCN(CCc3ccccc3)C[C@@H]2O1", "INHIBITION": 18.3}
{"smiles": "N#Cc1ccccc1N1CCCN(C(=O)NCc2cc[nH]n2)CC1", "INHIBITION": 10}
{"smiles": "Cc1ccc(CN2CCCC3(CCN(Cc4ccc(C)o4)C3)C2)o1", "note": "(centres undefined)", "INHIBITION": 74.7}
{"smiles": "CCc1nc(CN(C(C)=O)C2CCN(Cc3cnc(C)cn3)C2)no1", "note": "(centres undefined)", "INHIBITION": 12.4}
{"smiles": "Cc1noc([C@@H]2CCO[C@@H]3CCN(Cc4ccc(C)s4)C[C@@H]32)n1", "INHIBITION": 53.2}
{"smiles": "O=C(NCCNC1CCN(c2nccs2)CC1)c1cccs1", "INHIBITION": 55.1}
{"smiles": "Cc1nn(C)c(Cl)c1C1CCCN1Cc1nnc(C2CC2)n1C", "note": "(centres undefined)", "INHIBITION": 7.93}
{"smiles": "O=C1CC2(CCN(c3nncs3)C2)CN1c1cccc(F)c1", "note": "(centres undefined)", "INHIBITION": -6.3}
{"smiles": "CCc1nnc2n1CCN(C(=O)c1nc(-c3ccco3)sc1C)C2", "INHIBITION": 21.5}
{"smiles": "CCCC(=O)N1CCc2c(CNS(C)(=O)=O)cncc2C1", "INHIBITION": 13.5}
{"smiles": "O=C(Cn1nc(-c2ccc(F)cc2)oc1=O)NCc1ccncc1", "INHIBITION": -6.79}
{"smiles": "O=C(c1cnoc1)N1CCC[C@]2(C[C@@H](Oc3ccccn3)CO2)C1", "INHIBITION": -27.9}
{"smiles": "O=C(c1ccco1)N1CC[C@H]2[C@H]1CCN2CC1CCOCC1", "INHIBITION": 25}
{"smiles": "O=C(C1CCCCC1)N1CCC(c2n[nH]c3nccnc23)CC1", "INHIBITION": 44.1}
{"smiles": "CCn1ccnc1CN1CCN(CCOc2ccccc2OC)CC1", "INHIBITION": 27.1}
{"smiles": "CCC(C)N1CCc2nc(N3CCCC3)nc(NC(C)C)c2C1", "note": "(centres undefined)", "INHIBITION": 2.59}
{"smiles": "O=C(Cc1ccc(F)cc1F)NCC(=O)Nc1ccccn1", "INHIBITION": 45}
{"smiles": "COc1ccc(CN2C[C@H](OCC3CCOCC3)[C@H]3COC[C@H]32)cc1", "INHIBITION": 41.8}
{"smiles": "Cn1cccc1CN1CCC2(CC1)CCN(C(=O)c1cnccn1)CC2", "INHIBITION": 39.5}
{"smiles": "CS(=O)(=O)NC[C@H]1Cn2c(-c3ccc(F)cc3)cnc2CO1", "INHIBITION": 51.7}
{"smiles": "CCn1cnc(NC(=O)N2CCCC(c3ccccc3)CC2)n1", "note": "(centres undefined)", "INHIBITION": 22.4}
{"smiles": "CC1CN(C(=O)CN(Cc2ccco2)Cc2cccs2)CCO1", "note": "(centres undefined)", "INHIBITION": -19.9}
{"smiles": "COC[C@]1(O)CCN(Cc2cnc(N3CCOCC3)nc2)CC1(C)C", "INHIBITION": 32.3}
{"smiles": "CC(C)(C)c1n[nH]c(C2CN(C(=O)c3cnc[nH]3)CCO2)n1", "note": "(centres undefined)", "INHIBITION": -42.1}
{"smiles": "COc1ccc(CNCC(C)Oc2ccccn2)cc1Cl", "note": "(centres undefined)", "INHIBITION": 17}
{"smiles": "COc1c(C)cnc(CSc2nnc(N)s2)c1C", "INHIBITION": 28.6}
{"smiles": "Cc1ccc(CN2C[C@@H]3CCCO[C@@H]3[C@H](N(C)Cc3ccco3)C2)o1", "INHIBITION": 18.5}
{"smiles": "Cc1nc(CN2CCCC(NCc3csc(C(C)(C)C)n3)C2)no1", "note": "(centres undefined)", "INHIBITION": 22.3}
{"smiles": "NC(=O)c1cc2c(nc1N1C[C@H]3OC(=O)N(C4CCCC4)[C@H]3C1)CCC2", "INHIBITION": 5.05}
{"smiles": "Cc1ccn2ncc(C(=O)N3CCCC(n4nc(C)nc4C)C3)c2n1", "note": "(centres undefined)", "INHIBITION": 11.5}
{"smiles": "CN1C[C@@H](C(=O)N(C)C)[C@@]2(CCc3ccccc3C(=O)N2)C1", "INHIBITION": 4.41}
{"smiles": "CN(CCCNC(=O)c1ccccc1F)CC(F)(F)F", "INHIBITION": 52.3}
{"smiles": "NC(=O)CN(CC1CCOC1)C1CC1", "note": "(centres undefined)", "INHIBITION": 9.16}
{"smiles": "CS(=O)(=O)Nc1cccc(C(=O)Nc2ccc3c(c2)C(=O)NC3)c1", "INHIBITION": -13.2}
{"smiles": "O=C(O)C1CCCN1c1nc(-c2ccc(Cl)c(Cl)c2)cc(C(F)(F)F)n1", "note": "(centres undefined)", "INHIBITION": 80.5}
{"smiles": "CC(C)Cn1c(=O)[nH]c2cn(-c3ccc(F)cc3)c(=O)n21", "INHIBITION": 11.4}
{"smiles": "CCC(=O)N(C)C1CCN(Cc2ncc(C)c(OC)c2C)CC1", "INHIBITION": 10.8}
{"smiles": "CC(C)CCNc1nc(C(=O)NC2CC2)cs1", "INHIBITION": -30}
{"smiles": "Cc1nnc(C[C@@H]2COC[C@H]3CN(C(=O)c4ccco4)C[C@@H]23)o1", "INHIBITION": 2.4}
{"smiles": "CC(=O)NCC1CCC2(CCN(c3ncc(C)cn3)CC2)O1", "note": "(centres undefined)", "INHIBITION": -4.21}
{"smiles": "CCC(C)Oc1ccc(CNCCNC(C)=O)cc1OC", "note": "(centres undefined)", "INHIBITION": 40.7}
{"smiles": "O=S(=O)(N1CCOCC1)N1CCc2sccc2C1", "INHIBITION": 76.8}
{"smiles": "COc1ccc(CN2CC(=O)N(c3ccc(C)cc3)CC2C)cc1O", "note": "(centres undefined)", "INHIBITION": 43.2}
{"smiles": "O=C(c1ccccn1)N1C[C@H]2CC[C@@H](C1)N(C(=O)CCC(F)(F)F)C2", "INHIBITION": 6.33}
